Gal4-VP16 FLuc – inhibits Gal4-VP16 luciferase reporter, ROR gamma counter-screen | Drosophila S2 Gal4-VP16 UAS-luciferase, luminescence, 20 h | Potency, µM (top dose mostly 53.6 µM), most hits filed as inhibitors | hit rate 3.5% among 310,000 | AID 2546;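 also: Gal4-VP16 expression switched on by copper sulfate through the metallothionein promoter; nearly all actives have a fitted effect of over 50% in size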
CtBP-E1A inh – CtBP/E1A binding inhibition; AlphaScreen GST-E1A/His-CtBP binding, 1536-well; stronger effect = lower value; activity change, % (concentration not given with the values); hit rate 0.49% among 340,000; AID 651724; in the data active = activity change below about -65%; inconclusive = mostly about -30% to -63%
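Protein mix (5X: 125 nM each GST-E1A, His-CtBP) was incubated with pinned compound 2 h at 37 deg C in dark, in 50 mM Tris pH 8.0 buffer with 300 mM NaCl. Glutathione donor and nickel acceptor beads followed; AlphaScreen signal read after 1 h.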
RORg inh – blocks mouse ROR gamma transcriptional activity; P51450; Drosophila S2 Gal4-RORgamma UAS-luciferase reporter, 20 h; Potency, µM (doses to about 53.6 µM), usual class: inhibitors; hit rate 5.4% among 310,000; AID 2551; also: nearly all actives have a fitted effect of over 60% in size
Target sequence (P51450 whole entry, looked up, the tested form may be a part): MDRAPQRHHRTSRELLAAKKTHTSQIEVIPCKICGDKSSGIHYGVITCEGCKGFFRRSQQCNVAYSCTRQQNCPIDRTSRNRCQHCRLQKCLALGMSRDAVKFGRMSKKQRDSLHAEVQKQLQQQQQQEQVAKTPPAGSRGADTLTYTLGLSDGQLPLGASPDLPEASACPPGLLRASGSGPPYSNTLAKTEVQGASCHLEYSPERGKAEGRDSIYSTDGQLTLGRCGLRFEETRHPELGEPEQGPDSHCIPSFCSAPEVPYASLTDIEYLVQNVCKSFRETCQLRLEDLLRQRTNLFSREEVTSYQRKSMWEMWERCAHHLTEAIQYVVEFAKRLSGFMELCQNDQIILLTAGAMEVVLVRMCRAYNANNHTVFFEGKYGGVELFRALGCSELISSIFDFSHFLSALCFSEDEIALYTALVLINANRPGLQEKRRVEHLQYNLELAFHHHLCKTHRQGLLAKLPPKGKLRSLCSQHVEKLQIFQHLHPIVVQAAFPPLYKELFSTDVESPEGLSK
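Drosophila Schneider cells stably carrying a metallothionein-driven Gal4 DBD–ROR gamma fusion and a UAS-Photinus luciferase reporter were exposed to compound for 1 hr, then induced with copper sulfate (700 uM final) for 20 hr at ambient temperature before luminescence reading.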
p53 reactivation – re-activators of mutant p53; H1299 p53-A138V BP100-luciferase reporter, luminescence, 24 h; AID 504706; hit rate 0.063% among 320,000; Potency, µM (series often up to 92.2 µM), most hits filed as activators; also: nearly all actives have a fitted effect of over 45% in size
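p53-null H1299 cells stably carrying temperature-sensitive p53-A138V and a BP100-luciferase reporter were pinned with compounds (4-point, 1:5 series) and held 24 hrs at 37 deg C. Luminescence was read 10 min after detection reagent.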
Six1-Eya2 inh – blocks human Six1 binding to Eya2; Q15475+O00167; AlphaScreen GST-Six1/His-Eya2 binding, biochemical; stronger effect = lower value; activity change, % (no concentration beside the values); hit rate 0.56% among 360,000; AID 651725; in the data active = activity change below about -65%; inconclusive = mostly about -30% to -63%
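Homogeneous AlphaScreen proximity assay pairing GST-Six1 with His-tagged Eya2 (added as 5X mix: 250 nM and 500 nM) in 50 mM Tris pH 8.0, 300 mM NaCl, 1 mM TCEP. Glutathione donor and nickel acceptor beads; 1 h, 37 °C, dark.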
Each line names hits and unclear results; the compound was inactive in the other large screens. A selection: hits, their analogues and other compounds. The true share with any hit is near 5.4%. Unless noted, calls follow the shape of the dose curve; as a rule, active = well fitted curve in the direction sought with a large enough effect; inconclusive = small, poorly fitted or top-dose-only effect, or another doubt; inactive = no such curve, though single readings can be large; an effect the other way counts as inactive or inconclusive.

COc1ccc(-c2nc3ncccn3c2Nc2ccccc2)cc1	none
CCN1C(=O)/C(=C2/C=Cc3ccccc3N2CC)SC1=S	Six1-Eya2 inh -84 (no result: CtBP-E1A inh)
COC(=O)CCSCC(=O)N1N=C(c2ccc(Br)cc2)CC1c1cccc(OC)c1OC (configuration not stated)	Six1-Eya2 inh inconclusive
CC(C)NC(=O)CC(c1ccccc1)c1cc(Br)ccc1O (configuration not stated)	none
COc1ccccc1CNC(=O)CSc1nn2c(=O)c(C(C)(C)C)nnc2s1	Gal4-VP16 FLuc inconclusive, RORg inh 10µM (no result: CtBP-E1A inh)
O=C(c1cccs1)N1CCC(c2nc3c(nnn3Cc3cccc(Cl)c3)c(=O)[nH]2)CC1	RORg inh inconclusive, Six1-Eya2 inh -68
CCCC(=O)NC(c1ccccc1Cl)c1c(O)ccc2ccccc12 (configuration not stated)	none
CC(=O)c1c(C)[nH]c(C(=O)COC(=O)CCCOc2ccccc2)c1C	none
COc1ccccc1C(=O)NN=C1CCN(Cc2ccccc2)CC1	none
Cc1[nH]n2c(=O)c3c(nc2c1-c1ccc(F)cc1)CCCC3	none
COc1ccc(CC(=O)Nc2nc(OCC(F)(F)F)cnc2-c2ccc(Cl)cc2Cl)cc1	none (no result: Gal4-VP16 FLuc, RORg inh, p53 reactivation)
CC1=CC(C)(C)Nc2ccc(OC(=O)CN3C(=O)c4cccc5cccc(c45)C3=O)cc21	none
Cc1ccc(OCC(=O)N2N=C(c3ccncc3)CC2(O)C(F)(F)F)cc1C (configuration not stated)	RORg inh 4µM (no result: CtBP-E1A inh)
Cc1cc(C(=O)NC2CCCN(Cc3ccccc3F)C2)no1 (configuration not stated)	none (no result: CtBP-E1A inh)
Cc1ccc(/C=N/Nc2ccc(C(=O)O)cc2)o1	Gal4-VP16 FLuc 0.398µM, RORg inh 0.316µM (no result: CtBP-E1A inh)
O=C(N/N=C\c1ccc(O)c([N+](=O)[O-])c1)C1COc2ccccc2O1 (configuration not stated)	none (no result: CtBP-E1A inh)
CS/C(Nc1cc(Cl)ccc1Cl)=C(/C#N)C(=O)c1ccco1	Gal4-VP16 FLuc 14µM, RORg inh 10µM, Six1-Eya2 inh inconclusive
Cc1cc(Sc2nc(N)ncc2[N+](=O)[O-])ncn1	Gal4-VP16 FLuc inconclusive, CtBP-E1A inh inconclusive, RORg inh 0.794µM, Six1-Eya2 inh inconclusive
CC(C)=CCC/C(C)=C/CO/N=C1/C[C@@H](O)[C@@H](O)[C@@H]2[C@@H]3C(=O)N(C4CCCCC4)C(=O)[C@H]3CC[C@@H]12	none (no result: CtBP-E1A inh, p53 reactivation, Six1-Eya2 inh)
Fc1ccccc1/C=N/n1c(C2CCCCC2)n[nH]c1=S	Gal4-VP16 FLuc inconclusive, RORg inh 11µM
O=C(Nc1c2c(nn1-c1ccc(F)cc1)CS(=O)(=O)C2)c1ccc2c(c1)OCO2	none
COc1ccc(C(=O)CC(=O)C(=O)Nc2ccc([N+](=O)[O-])cc2C)cc1	Gal4-VP16 FLuc 11µM, RORg inh 5.6µM
O=C1c2ccccc2C(=O)N1OS(=O)(=O)c1ccccc1	Gal4-VP16 FLuc 16µM, RORg inh inconclusive (no result: CtBP-E1A inh, Six1-Eya2 inh)
CC1=NN(c2nc(N)nc(/C(C#N)=C/c3ccc([N+](=O)[O-])o3)n2)C(C)(C)C1	none (no result: Gal4-VP16 FLuc, RORg inh, p53 reactivation)
CC1(C)C2C/C(=N\O)C(C)(/[N+]([O-])=C/c3cccc([N+](=O)[O-])c3)CC21 (configuration not stated)	none
COCC(=O)N(CCc1ccc(OC)c(OC)c1)Cc1nc2ccccc2c(=O)[nH]1	none
Oc1c(Cl)cccc1C=Nc1cc(C(F)(F)F)ccc1N1CCCC1	Gal4-VP16 FLuc inconclusive, RORg inh 11µM
CN(c1ccc(C(=O)Nc2nccs2)cc1)S(=O)(=O)c1ccccc1	RORg inh 2.82µM, Six1-Eya2 inh inconclusive
C/C(=N\NC(=O)c1ccc2c(c1)OCO2)c1ccco1	Gal4-VP16 FLuc inconclusive, RORg inh inconclusive
Cc1ccnc(NC(=O)c2sc3ccccc3c2Cl)c1	Gal4-VP16 FLuc 1.4µM, RORg inh 0.28µM, p53 reactivation inconclusive
Cc1cc(NC(=O)CSc2nc(CCC3CCCC3)nc3ccccc23)no1	none
CC(=O)NC(=S)c1c(N)n(Cc2ccccc2)c(=O)n(C)c1=O	Gal4-VP16 FLuc 2.8µM, RORg inh 2.8µM (no result: CtBP-E1A inh, Six1-Eya2 inh)
Cc1oc(-c2ccccc2Cl)nc1CSCC(=O)NC1CC1	none
COc1ccc(C(=O)CC(=O)c2ccccc2O)cc1OC	RORg inh 7.1µM
COC(=O)c1ccc2nc(-c3ccc(C)cc3)c(Cc3cccc(Cl)c3)n2c1	none (no result: Gal4-VP16 FLuc, RORg inh, p53 reactivation)
O=C(/C=C/c1ccccc1)Oc1cccc2cccnc12	Gal4-VP16 FLuc 4.5µM, RORg inh 0.71µM, Six1-Eya2 inh -73 (no result: CtBP-E1A inh)
COc1cc2c(cc1OC)-c1cc(NC3CCCCC3)nc(=O)n1CC2	CtBP-E1A inh -66, Six1-Eya2 inh -65
